Data reported in ChEMBL document CHEMBL3988442, “University of Dundee, Small-Polar-MMV Screening Library” (2021).
The campaign covered roughly 48,000 compounds. About 13,000 (27%) showed an effect of 50% or more. The list shows a part of the results.

Test system: Wolbachia pipientis
Assay: Anti-Wolbachia Cell-Based Screen
Type: functional
Set-up: scale not given: in the data most compounds retested in dose-response had high values
Settings: 5 µM

SMILES	Percent Effect [%]
Cc1ccc2c(c1)SCC(=O)N2Cc1noc(C2CCCO2)n1 (stereo not drawn)	109.6
O=C(CNc1nc(C(F)(F)F)cs1)N1CCc2sccc2C1	8.259
CO[C@@H]1CC[C@@H](NC(=O)c2ccc(OCCN3CCCC3)cc2)[C@H]1O	109.4
COCc1nn(CC2CC2)c2c1CN(C(=O)c1ccno1)CC2	1.769
Cn1nc(CN2CCCC2)c2c1CN(C(=O)c1cccnc1)CC2.O=C(O)C(F)(F)F.O=C(O)C(F)(F)F	-3.711
CN1CC2(CCN(C(=O)c3ccc(=O)n(C)c3)CC2)CC1=O	119.6
O=C(NCc1ccccn1)[C@]12COC[C@H]1CN(Cc1ccccc1F)C2.O=C(O)C(F)(F)F.O=C(O)C(F)(F)F	103.6
Cc1ccccc1OCC(=O)N1CCOC2(CNCCOC2)C1 (stereo not drawn)	-22.9
COc1cc(N2CC[C@@H]3O[C@H](C(=O)NCC4CC4)C[C@@H]32)ncn1	97.06
CS(=O)(=O)N1CCc2[nH]cnc2C12CCN(C(=O)c1cccnc1)CC2	-96.76
COc1ccc(C2(c3nc(-c4cnn(C)c4)no3)CCOCC2)cc1	-8.889
CCCc1nc(CN2CCCC(Cn3cncn3)C2)no1 (stereo not drawn)	15.71
CCOC(=O)C(C)NC(=O)CCc1ccc(F)cc1 (stereo not drawn)	2.833
COc1cccc(-n2cc(CN(C)C(=O)c3cnc(O)cn3)cn2)c1	-3.404
COc1ccc(OCC2CCCN(c3nc(CO)cs3)C2)cc1 (stereo not drawn)	99.62
CS(=O)(=O)NCC1CCCN(C(=O)COCC(F)(F)F)C1 (stereo not drawn)	-5.002
COCCn1cc(NCc2cn(C)nc2-c2ccncc2)cn1	0.5012
Cn1cc(C2CCCN2C(=O)c2ccc(OCC3CC3)nc2)cn1 (stereo not drawn)	114.7
CC(C)c1cc(C(=O)N2C[C@H]3CC[C@@H]2CN(Cc2ccccn2)C3)no1	-1.053
Cl.c1nc(CCC2CCCN2)cc(N2CCCCCC2)n1 (stereo not drawn)	105.3
COCCN(C/C=C/c1ccccc1)Cc1nccs1	-13.78

SMILES	Percent Effect [%]
CCNC(=O)c1cc(OC)c(OC)cc1N(C)S(C)(=O)=O	-20.94
CN(C)C(=O)c1ccc(CNc2c(Cl)cccc2C#N)cc1	-8.933
Cn1cccc1C(O)CNC(=O)COc1ccc(Cl)cc1Cl (stereo not drawn)	19.06
Cc1cnc(C(=O)N2CCCC(n3ccnc3C)C2)cn1 (stereo not drawn)	4.379
Cc1ccsc1CN(CCN(C)C)C(=O)c1ccc(C#N)nc1	-1.147
Cc1ccc2nc(C3CCN(CC(C)C)CC3)nc(O)c2c1	129.6
Cc1ncsc1C(=O)NCC1CCC2(CCNCC2)CO1.Cl (stereo not drawn)	-19.17
O=C(C1CCOCC1)N1CCN(CC2CC2)c2ncccc2C1	-9.379
O=C(CN1CC(n2cccn2)C1)NCCCN1CCCC1=O	95.99
COCCN1CCC2(CCN(c3ncccn3)CC2)C1=O.O=C(O)C(F)(F)F	97.58
CCc1ncc2c(n1)CN(Cc1nc(C)c(C)o1)CC2	-17.94
N#Cc1cnc(N2CCC3(CC2)OCCO3)nc1N	125
c1ccc(CN2C[C@H]3CC[C@@H]2CN(Cc2nnc(C4CC4)o2)C3)cc1	2.015
COCCN(Cc1ccsc1)C(=O)c1c(C)cc(C)[nH]c1=O	-10.51
O=C1NCCCCC1NC(=O)C1(c2cccc(Cl)c2)CC1 (stereo not drawn)	-14.19
CCC(C(=O)NCc1ccccn1)N(c1cccc(C)c1)S(C)(=O)=O (stereo not drawn)	1.713
Cc1nc(CN(C)C2CCN(CC3CCCCC3)C2)no1 (stereo not drawn)	12.52
COc1cc(CN2CCCC2)ccc1Oc1ccc2c(c1)CC(CN)O2 (stereo not drawn)	-3.423
Cc1nc(CN2CCN(C(=O)c3c(C)noc3C)CC2)cs1	-5.34
COCCNC(=O)C1CN(C(N)=O)Cc2ccnn2C1 (stereo not drawn)	100.3
Cc1cc2ccccc2n1CCC(=O)NCc1ncc[nH]1	-13.5

SMILES	Percent Effect [%]
COc1ccc(CN(C(=O)C(C)C)c2cnn(C)c2)c(OC)c1	-18.73
Cc1ccccc1C1CCN(C(=O)CCNS(C)(=O)=O)C1 (stereo not drawn)	-0.3491
Oc1cccc(-c2cc(C3CCN(Cc4cncnc4)C3)ccn2)c1 (stereo not drawn)	-2.47
CN1CCC(Oc2ccc(-n3ccnc3-c3nccn3C)cc2)CC1	110.4
Cn1cnnc1CNC(=O)C1CCCN(Cc2cccc(F)c2)C1 (stereo not drawn)	-3.668
Cc1cccc2c1nc(CCO)n2-c1ccc(C(=O)N2CCCC2)o1	4.629
COCC(=O)NC[C@]12COC[C@H]1CN(c1ncc(F)cn1)C2.O=C(O)C(F)(F)F	-9.196
CCCC(=O)N(C)Cc1nc(N2CCCC2)ncc1-c1ccncc1.Cl	137.6
O=C(O)C(F)(F)F.O=C(O)C(F)(F)F.c1csc(CN2CCC3(COCCN(CC4CC4)C3)C2)n1 (stereo not drawn)	26.97
CN(Cc1cc2n(n1)CCCNC2)Cc1cc(-c2ccncc2)no1	4.022
CC(NCCN1CCN(C(=O)C2CCCC2)CC1)c1nccs1 (stereo not drawn)	4.028
Cn1cccc1C(O)CNC(=O)COc1ccccc1F (stereo not drawn)	-2.595
CCOc1ccc(C(=O)N2CCCC2c2c(C)nn(C)c2Cl)cn1 (stereo not drawn)	128
Cl.Fc1cccc(F)c1Cn1c(C2CCNCC2)cc2cccnc21	115.5
CC(C)c1nc(CN2CCCCC2)cs1	-7.213
Cc1ncnc2c1CCN(C(=O)c1cccc(F)c1)CC2	-5.781
CC(C)C(C(=O)N1CCN(c2ccncc2)CC1)n1cncn1 (stereo not drawn)	-6.945
Cc1nc(C)n(CC2CN(CCc3ccccn3)CCO2)n1 (stereo not drawn)	-80.6
Cc1nc(N2CCOCC2)nc2c1CN(C(=O)Cc1ccccn1)CC2	6.226
Cc1ccc(NS(=O)(=O)c2ccc(C#N)cc2)c(CN(C)C)c1	3.683
Cc1ccnc(C2CCN(C(=O)c3cnn(C)c3)C2)n1 (stereo not drawn)	83.36
